Results as given in PubChem BioAssay (NCI).
Compounds without any hit were thinned out: in the full panel of roughly 83,000, 20% have a hit.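 Compound tested at a single concentration for 48 hours in 96-well plates; a percent growth value below 10 was scored as active.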

Experiments:
Experiment in all cases: NCI-60 one-dose screen, 48 h (100 = growth as untreated, 0 = no growth, -100 = all killed)
Conditions in all cases: 10 µM unless noted
[1] = system: SK-MEL-2 melanoma
[2] = system: EKVX NSCLC
[3] = system: SN12C renal
[4] = system: UO-31 renal
[5] = system: TK-10 renal
[6] = system: ACHN renal
[7] = system: CAKI-1 renal
[8] = system: A498 renal
[9] = system: CCRF-CEM leukemia
[10] = system: MOLT-4 leukemia

Measured: growth

C=CCn1c(SCC(=O)Nc2ccc(C(=O)/C=C/c3cc4cc(OC)ccc4nc3Cl)cc2)nnc1-c1ccc(Br)cc1
inactive: [1] 79.2% | [2] 87.4% | [3] 81.5% | [4] 65.3% | [5] 93.5% | [6] 92.1% | [7] 76.1% | [8] 89.5% | [9] 58.5% | [10] 68.5%

O=C(CN1C(=O)CCC1=O)Nc1ncc(Cc2ccc(F)cc2)s1
inactive: [1] 100% | [2] 92.6% | [3] 98.8% | [4] 76% | [5] 101% | [6] 98.6% | [7] 91.5% | [8] 105% | [9] 105% | [10] 102%

Cn1cccc1C(=O)C1C(c2cccc([N+](=O)[O-])c2)C2C3CCCCC3CN2C12C(=O)Nc1ccc(Cl)cc12 (stereo not given)
inactive: [1] 66.5% | [2] 46.4% | [3] 59.4% | [4] 45.5% | [5] 103% | [6] 59.9% | [7] 17.4% | [8] 86% | [9] 58.6% | [10] 28%

COc1cc(-c2nc(SCCC(C)C)nc(Nc3ccccc3Cl)c2C#N)cc(OC)c1OC
inactive: [1] 101% | [2] 93.3% | [3] 90% | [4] 69.7% | [5] 125% | [6] 97.1% | [7] 78.9% | [8] 85.3% | [9] 92.1% | [10] 87.4%

CCOC(=O)c1cc(-c2ccc([N+](=O)[O-])cc2)n(-c2ccc(C(=O)O)c(O)c2)c1C
inactive: [1] 53.8% | [2] 55.3% | [3] 72.7% | [4] 24.5% | [5] 101% | [6] 68.7% | [7] 79.4% | [8] 76.4% | [9] 50% | [10] 27.2%

CN1C(=O)N(C)C2Nn3c(s/c(=C\c4ccc(C(F)(F)F)cc4)c3=O)=NC21 (stereo not given)
inactive: [1] 115% | [2] 100% | [3] 100% | [4] 82.3% | [5] 106% | [6] 105% | [7] 82.7% | [8] 109% | [9] 101% | [10] 106%

O=C(OCc1ccc2c(Cl)cc(Cl)c(O)c2n1)n1cncn1
inactive: [1] 36.6% | [2] 26.4% | [3] 37.2% | [4] 15.2% | [5] 61.7% | [6] 25.3% | [7] 13.6% | [8] 64.9% | [9] 24.2% | [10] 18.3%

COc1ccc(OC)c(-c2c(C#N)c(-c3cccs3)nc3c2c(-c2ccccc2)nn3-c2ccccc2)c1
inactive: [1] 107% | [2] 99.7% | [3] 99.3% | [4] 97.1% | [5] 108% | [6] 102% | [7] 91.9% | [8] 103% | [9] 99.7% | [10] 99.4%

C=C(C)[C@@H]1CC[C@]2(C(=O)N3CCN(C)CC3)CC[C@]3(C)[C@H](CC[C@@H]4[C@@]5(C)CC(=C/c6ccncc6)/C(=N/O)C(C)(C)[C@@H]5CC[C@]43C)[C@@H]12
inactive: [1] 83.8% | [2] 84.6% | [3] 74.7% | [4] 45.5% | [5] 85.2% | [6] 75.9% | [7] 63.8% | [8] 96.8% | [9] 57.9% | [10] 33.9%

CC(=O)N1N=C(c2ccc(Nc3nc(Nc4ccc(Cl)cc4)nc(Nc4ccc(Cl)cc4)n3)cc2)CC1c1ccco1 (stereo not given)
inactive: [1] 77.7% | [2] 97% | [3] 90.3% | [4] 85.6% | [5] 110% | [6] 98.8% | [7] 86.8% | [8] 107% | [9] 92.4% | [10] 66%

COC(=O)c1c2c(c(C)[n+]([O-])c1C)C(=O)C(NCc1ccc(Cl)cc1)=CC2=O
inactive: [1] 83.4% | [2] 70.9% | [3] 38% | [4] 79% | [5] 111% | [6] 67.5% | [7] 76.3% | [8] 88.2% | [9] 58% | [10] 72.8%

CCCc1cc(NC)nc(S(=O)(=O)CC)n1
inactive: [1] 115% | [2] 104% | [3] 99.1% | [4] 91.8% | [5] 110% | [6] 107% | [7] 98.1% | [8] 113% | [9] 107% | [10] 107%

O=C(NNC(=O)c1ccc(-n2cc(-c3ccccc3)nn2)cc1)Nc1ccccc1
inactive: [1] 110% | [2] 108% | [3] 97.7% | [4] 92.2% | [5] 109% | [6] 101% | [7] 91.8% | [8] 105% | [9] 102% | [10] 107%
